Here are results for 26 molecules from PubChem BioAssay (NCATS).

Results filed as inconclusive are left out. Activity calls are given as the source filed them. Calls come from the whole dose curve; as a rule, active = well fitted inhibition curve with a large enough effect; inconclusive = small, poorly fitted or top-dose-only effect; inactive = no such curve, though single readings can be large or run the other way.
Potency is the fitted concentration of half-maximal effect.

The experiment is described as follows: P-glycoprotein substrates identified in KB-3-1 adenocarcinoma cell line, qHTS therapeutic library screen (AID 1346986). Note: nearly all actives have a fitted effect of over 60% in size.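 Note: potency is for cytotoxicity meaning loss of cell viability.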 To be noted: KB-3-1 parental cells viability, CellTiter-Glo, 72 h; series mostly up to 44.5 µM; activity change, negative = cytotoxicity: at the top concentration. The method, boiled down: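 Using luminescence to quantify ATP, parental and P-gp-overexpressing KB cells were compared after 72 h compound titration. KB-8-5-11 was also run with the P-gp inhibitor tariquidar.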
(In general: In qHTS, concentration-response curves come from the screen itself.)
With `CC/C=C\C/C=C\C/C=C\CCCCCCCC(=O)OCC(O)COC1OC(CO)C(O)C(O)C1O` (stereo unspecified), the “outcome” value is “inactive [at 17.4 µM]”.

As for `Cc1cc(=O)oc2c(C=O)c(O)ccc12`, the outcome was inactive.

For the molecule `COc1cc([C@H]2c3cc(O)c(OC)cc3C[C@@H](CO[C@@H]3O[C@H](CO)[C@@H](O)[C@H](O)[C@H]3O)[C@@H]2CO)ccc1O`, the “outcome” value was “inactive [at 17.4 µM]”.

As to `CC(=O)OC1C(O)C2C(C)C3=CC(=O)OC3(O)CC2C2(C)CCCC(C)(CO)C12` (stereo unspecified), the “outcome” value was “inactive [at 17.4 µM]”.

Regarding `CC1CC(C(O)C(C)(C)O)OC2CC3(C)C4(C)CCC5C(C)(C)C(=O)CCC5(C)C4CCC3(O)C12O` (stereo unspecified), the “outcome” value was “inactive [at 17.4 µM]”.

Regarding `O=C(Nc1c(-c2cccs2)nc2ccccn12)c1ccc(Cl)cc1`, the result was inactive.

Take `CC(C)(O[C@@H]1O[C@H](CO)[C@@H](O)[C@H](O)[C@H]1O)C(OC(=O)/C=C\c1ccc(O)cc1)C(=O)OCc1ccc(O[C@@H]2O[C@H](CO)[C@@H](O)[C@H](O)[C@H]2O)cc1` (stereo partly specified): the “outcome” value is “inactive [at 17.4 µM]”.

For `CC(C)=CCC/C(C)=C/CO[C@@H]1O[C@H](CO)[C@@H](O)[C@H](O)[C@H]1O`, the outcome was inactive.

With `O=C1NC(Cc2c[nH]c3ccccc23)C(=O)NC1Cc1c[nH]c2ccccc12` (stereo unspecified), the result was inactive.

In the case of `C[C@@H]1O[C@@H](O[C@H]2[C@H](O[C@H]3CC[C@@]4(C)C(CC[C@]5(C)C4CC=C4[C@@H]6CC(C)(C)CC[C@]6(C(=O)O[C@@H]6OC[C@H](O)[C@H](O)[C@H]6O[C@@H]6O[C@@H](C)[C@H](O[C@@H]7O[C@H](CO)[C@@H](O)[C@H](O)[C@H]7O)[C@H](O)[C@H]6O)[C@H](O)C[C@]45C)C3(C)C)O[C@H](CO)[C@@H](O[C@@H]3OC[C@@H](O)[C@H](O)[C@H]3O)[C@@H]2O)[C@H](O)[C@H](O)[C@H]1O` (stereo partly specified), the outcome was “inactive [at 9.29 µM]”.

For the molecule `CC1=C2C[C@H]3O[C@@]3(C)CCC3O[C@@]3(C)C[C@@]2(O)OC1=O` (stereo partly specified), the result was inactive.

Consider `CC1=CC(=O)CC(C)(C)[C@H]1/C=C/C(CO)O[C@@H]1O[C@H](CO)[C@@H](O)[C@H](O)[C@H]1O` (stereo partly specified), for which the outcome was inactive.

For the molecule `CC1CC[C@]2(C(=O)O)CC[C@]3(C(=O)O)C(=CCC4[C@@]5(C)CC[C@H](OC6OC(C)C(O)C(OC7OC(CO)C(O)C(O)C7O)C6O)C(C)(C)C5CC[C@]43C)C2C1C` (stereo partly specified), the “outcome” value is “inactive [at 17.4 µM]”.

For `COc1cc2c(cc1OC)CC(=O)N(CCCNC[C@H]1Cc3cc(OC)c(OC)cc31)CC2`, the outcome was inactive.

For `CC1(C)CCCC2(C)C1C(O)C=C(CO)C2(O)CO` (stereo unspecified), the result was inactive.

For `COc1cc(O)cc(/C=C/c2ccc(O[C@@H]3O[C@H](CO)[C@@H](O)[C@H](O)[C@H]3O)cc2)c1`, the “outcome” value was “inactive [at 17.4 µM]”.

As for `C=C1C(=O)O[C@@H]2C[C@H](C)[C@@]3(O)C=C(C(C)=O)[C@]4(CC3C[C@H]12)C(=O)O[C@H]1C[C@@H](C)C(CCC(C)=O)=CC[C@H]14` (stereo partly specified), the “outcome” value is “inactive [at 17.4 µM]”.

With `CCCCNc1ncc2c(-c3ccc(CN4CCN(C)CC4)cc3)cn(C3CCC(O)CC3)c2n1` (stereo unspecified), the Potency is 517 nM (active).

On to `OC[C@H]1O[C@@H](OC(CCCCc2ccc(O)cc2)CCc2ccc(O)cc2)[C@H](O)[C@@H](O)[C@@H]1O` (stereo partly specified), for which the “outcome” value was “inactive [at 17.4 µM]”.

Take `CC1CC(O)C2(OC1=O)OC1C(O)C3C4CCC5CC(OC6OC(CO)C(O)C(O)C6OC6OC(C)C(O)C(O)C6O)CCC5(C)C4CCC3(C)C1C2C` (stereo unspecified): the “outcome” value was “inactive [at 17.4 µM]”.

Regarding `Cn1cc(-c2ccc3nnc(Sc4ccc5nn(C)cc5c4)n3n2)cn1`, the outcome was inactive.

Turning to `COc1cc2c3c(cc4ccccc4c3c1O)NC2=O`, the result was inactive.

In the case of `C=C[C@@]12COC(=O)C(=C)C1[C@@H](O)[C@H](C(=C)C(=O)OC)[C@@H](OC(=O)C(=C)CO)C2` (stereo partly specified), the “outcome” value is “inactive [at 17.4 µM]”.

`C[C@@H]1O[C@@H](O[C@H]2[C@H](O)[C@@H](O[C@@H]3O[C@H](CO)[C@@H](O)[C@H](O[C@@H]4O[C@H](CO)[C@@H](O)[C@H](O)[C@H]4O)[C@H]3O)[C@H](O[C@H]3CC[C@@]4(C)C(=CC[C@@H]5C4CC[C@@]4(C)C5C[C@@H]5OC6(CC[C@@](C)(CO[C@@H]7O[C@H](CO)[C@@H](O)[C@H](O)[C@H]7O)O6)[C@@H](C)[C@@H]54)C3)O[C@@H]2CO)[C@H](O)[C@H](O)[C@H]1OC1OC(CO)C(O)C(O)C1O` (stereo partly specified): the outcome was “inactive [at 9.29 µM]”.

On to `COC(=O)c1cc(OC)cc(OC)c1C(=O)c1c(OC)cc2c(c1O)C1CCCC(C)(O2)O1` (stereo unspecified), for which the “outcome” value is “inactive [at 17.4 µM]”.

In the case of `CC1=CCC(C(C)(C)O[C@@H]2O[C@H](CO[C@@H]3O[C@@H](C)[C@H](O)[C@@H](O)[C@H]3O)[C@@H](O)[C@H](O)[C@H]2O)CC1` (stereo partly specified), the “outcome” value was “inactive [at 17.4 µM]”.
